This is a sample that favours compounds with a hit; in the whole collection about 2.8% have one here.
AHR_act: activators of human aryl hydrocarbon receptor. P35869. AHR-responsive luciferase reporter cells, luminescence. activation, % at 5 µM. hit rate 2.5% among 320,000. AID 2796; in the data active = activation above about 47%;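 also: 0% = vehicle wells and 100% = reference agonist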
pCIP_destab: lowers stability of the mouse p/CIP coactivator protein. Q05BA5. F442A p/CIP-EGFP cells, EGFP fluorescence, 16 h. decrease of EGFP signal, % at 10 µM. hit rate 0.01% among 290,000;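 active = EGFP signal decrease of at least 30% at 10 µM or well 3 SD below plate mean, unless failing retest; inactive = the rest, including hits failing retest or dose response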
Platelet_DG_rel: platelet dense granule release activity. human platelet-rich plasma, SFLLRN dense granule ATP release, luminescence. AID 1663. hit rate 0.22% among 300,000. inhibition, %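 (compounds screened at 7.5 µM in platelet-rich plasma)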;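 active = mean replicate score, as percent of positive control, at or above 50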
HIF_activator: HIF pathway transcriptional activation; U2OS HRE-luciferase reporter, luminescence; normalized: DMSO 0%, desferrioxamine 100%; activation, % at 7.5 µM (by protocol); hit rate 0.32% among 300,000; AID 1910;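 active = mean activation of at least 10% of the iron chelator positive control signal, with at least half of replicates also reaching 10%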
PolyA_inhibitor: yeast polyadenylation inhibition | S. cerevisiae SKY197-pL101 polyadenylation reporter, beta-gal luminescence; efflux-impaired pdr1/pdr3 knockout yeast; score 100 = 6 SD above DMSO | activity score, % at 12 µM | hit rate 0.02% among 300,000;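 active = lowest replicate activity score at least 50, where 100 means six control SD above control mean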;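 also: yeast exposed to compound for 9 h at 30 °C; higher score means more reporter readthrough which indicates perturbed polyadenylation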
AHR_act_cf: confirmation of human aryl hydrocarbon receptor activators; shares compounds with AHR_act; human cells, AHR-responsive luciferase reporter, luminescence; activation, % at 9 µM; hit rate 87% among 2,300; in the data active = activation above about 49%;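 also: HepG2 hepatoma cells carrying a DRE-driven firefly luciferase reporter; 0% = vehicle wells and 100% = reference agonist wells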
PXR_act_counter: activates human PXR in AHR activator counter-screen. shares compounds with AHR_act. cell-based PXR reporter, luciferase luminescence. activation, % at 11.6 µM. hit rate 88% among 2,300; in the data active = activation above about 11%;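 also: human hepatoma DPX-2 cells expressing full-length human PXR; 0% = DMSO and 100% = reference agonist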
* hit, by the source's call; / = no result given.

SMILES AHR_act pCIP_destab Platelet_DG_rel HIF_activator PolyA_inhibitor AHR_act_cf PXR_act_counter
Cc1nc2cc([N+](=O)[O-])ccc2c(=O)n1-c1ccc(Br)cc1 87.2* -1.2 -2.5 -0.1 -19.4 34.5 11.4*
O=C1CN=C(c2ccc(Br)cc2)c2oc3ccccc3c2N1 82.4* 5.6 / -0.3 1.9 107.8* 29.0*
Cc1nc2ccc(Cl)cc2c(=O)n1-c1ccc([N+](=O)[O-])cc1 140.2* -1.4 7.9 0.2 -17.7 3.9 11.4*
COC(=O)C1=C(c2ccc(OC(F)(F)F)cc2)C[C@@H]2CC[C@H]1N2C(=O)NC1CCCCC1 0.6 / / / / / /
O=C1CN=C(c2ccc(F)cc2)c2oc3ccccc3c2N1 2.5 -2.4 5.0 -0.9 -13.0 / /
COC(=O)C1=C(c2cc3ccccc3s2)C[C@@H]2CC[C@H]1N2C(=O)NCCNC(C)=O 0.2 / -3.0 -1.7 -6.9 / /
Cc1cccc(-n2c(C)nc3ccc(Cl)cc3c2=O)c1 -0.1 -3.3 3.5 1.0 7.5 / /

Assay outcomes (PubChem BioAssay)
